Where “and” joins values, the source holds several entries; their conditions need not be identical. Equal values may be shown once. Records with an inconclusive call do not appear. A call without a number means that no potency is given here. More than one record can exist for a structure, and the calls need not agree. A number with no mark means an inactive call. Calls of active or inactive are those of the source. The call rests on the fitted dose curve; in most records, active means well fitted inhibition curve with a large enough effect; inconclusive means small, poorly fitted or top-dose-only effect; inactive means flat fitted curve, though single readings scatter.
What was measured:
[1] = system: CRL-7250; experiment: Cytotoxic Profiling of Annotated Libraries Using Quantitative High-Throughput Screening (AID 1296008); conditions: Five cell lines viability, CellTiter-Glo ATP luminescence, 48-72 h; max response: active compounds read low
Outline: (§1)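 Cytotoxicity was measured as CellTiter-Glo ATP luminescence, read after 10 min at room temperature. Compound treatment of the cells lasted 48 or 72 hr at 37 degrees Celsius in a qHTS format.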

[2] = system: HEK293; experiment: as above; conditions: Five cell lines viability, CellTiter-Glo ATP luminescence, 48-72 h; max response: active compounds read low
Outline: as §1

[3] = system: MCC-13; experiment: qHTS assay to identify novel small-molecules to repurpose for Merkel cell carcinoma treatment (AID 1296009); conditions: MCC and control cell lines, CellTiter-Glo viability, 72 h; series mostly up to 46 µM
Outline: (§2)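 Cell viability measured by CellTiter-Glo following 72 hr compound treatment at 37 degree celsius, with NPC and MIPE libraries tested in 8- and 11-point concentration series.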

[4] = system: MCC-26; experiment: as above; conditions: MCC and control cell lines, CellTiter-Glo viability, 72 h; series mostly up to 46 µM
Outline: as §2

[5] = system: MKL-1; experiment: as above; conditions: MCC and control cell lines, CellTiter-Glo viability, 72 h; series mostly up to 46 µM
Outline: as §2

[6] = system: MKL-2; experiment: as above; conditions: MCC and control cell lines, CellTiter-Glo viability, 72 h; series mostly up to 46 µM
Outline: as §2

[7] = system: HaCat; experiment: Cytotoxic Profiling of Annotated Libraries Using Quantitative High-Throughput Screening (AID 1296008); conditions: Five cell lines viability, CellTiter-Glo ATP luminescence, 48-72 h; max response: active compounds read low
Outline: as §1

[8] = system: KB-3-1; experiment: as above; conditions: Five cell lines viability, CellTiter-Glo ATP luminescence, 48-72 h; max response: active compounds read low
Outline: as §1

[9] = system: NIH3T3; experiment: as above; conditions: Five cell lines viability, CellTiter-Glo ATP luminescence, 48-72 h; max response: active compounds read low
Outline: as §1

[10] = system: HACAT; experiment: qHTS assay to identify novel small-molecules to repurpose for Merkel cell carcinoma treatment (AID 1296009); conditions: MCC and control cell lines, CellTiter-Glo viability, 72 h; at 44.8 µM (top of the series) unless noted
Outline: as §2
Further: nearly all actives have a fitted effect of over 60% in size.
Potency means the concentration at half of the fitted maximal effect.

## O=c1cc(-c2ccccc2)oc2cc(O)cc(O)c12
[1]
  max response: -20.5%
[2]
  Potency: 8.33 µM (active)
[3]
  Potency: inactive
[4]
  Potency: inactive
[5]
  Potency: inactive
[6]
  Potency: inactive

## C[C@@H]1CCN(C(=O)CC#N)C[C@H]1N(C)c1ncnc2[nH]ccc12
[1]
  max response: -14.7%
[7]
  Potency: 8.33 µM (active)
[8]
  max response: -5.04%
[9]
  max response: -18.3%
[3]
  Potency: inactive
[4]
  Potency: inactive
[5]
  Potency: inactive
[6]
  Potency: inactive

## O=C(NCc1ccncc1)C12C[C@H]3C[C@@H](C1)CC(c1ccc(Cl)cc1)(C3)C2
[1]
  max response: -10.8%
[2]
  Potency: 10.5 µM (active)
[3]
  Potency: inactive
[6]
  Potency: inactive

## CC[C@H]1OC(=O)[C@H](C)[C@@H](O[C@H]2C[C@@](C)(OC)[C@@H](O)[C@H](C)O2)[C@H](C)[C@@H](O[C@@H]2O[C@H](C)C[C@H](N(C)C)[C@@H]2O)[C@](C)(O)C[C@@H](C)CN(C)[C@H](C)[C@@H](O)[C@]1(C)O
[1]
  outcome: inactive
[7]
  outcome: inactive
[8]
  outcome: inactive
[9]
  outcome: inactive
[10]
  outcome: inactive
[3]
  Potency: inactive
[5]
  Potency: inactive

## C=C1C(=O)[C@@]23C(CC[C@@H]1[C@H]2O)[C@@]12CO[C@]3(O)[C@@H](O)[C@@H]1C(C)(C)CC[C@@H]2O (some centres undefined)
[1]
  Potency: 18.4 µM (active)
[2]
  Potency: 13.2 µM (active) and 8.2 µM (active)
[9]
  Potency: 18.7 µM (active)
[3]
  Potency: 16.6 µM (active)
[5]
  Potency: 1.18 µM (active)
[6]
  Potency: 0.935 µM (active)

## CC1(C)S[C@H]2[C@H](NC(=O)[C@@H](N)c3ccc(O)cc3)C(=O)N2[C@@H]1C(=O)O
[1]
  outcome: inactive
[7]
  outcome: inactive
[8]
  outcome: inactive
[10]
  outcome: inactive
[3]
  Potency: inactive
[4]
  Potency: inactive
[6]
  Potency: 4.18 µM (active)

## C[C@H](NC(=O)c1sccc1OCc1ccc(Cl)cc1)c1ccccc1
[1]
  Potency: 29.6 µM (active)
[2]
  Potency: 16.6 µM (active)
[8]
  Potency: 20.9 µM (active)
[9]
  max response: -27.6%
[3]
  Potency: inactive
[4]
  Potency: inactive
[5]
  Potency: inactive

## CCC(=O)O[C@]1(C(=O)CO)CC[C@H]2[C@@H]3CCC4=CC(=O)CC[C@]4(C)[C@@H]3CC[C@@]21C
[1]
  Potency: 13.2 µM (active)
[7]
  max response: -31%
[8]
  max response: 0.702%
[9]
  outcome: inactive
[3]
  Potency: inactive
[4]
  Potency: inactive
[5]
  Potency: inactive
[6]
  Potency: inactive

## CC(C)C[C@H](CC(=O)O)C(=O)N[C@@H](Cc1c[nH]c2ccccc12)C(=O)N[C@@H](C)c1ccccc1
[1]
  max response: -5.99%
[7]
  max response: 3.15%
[8]
  max response: 5.47%
[3]
  Potency: inactive
[4]
  Potency: inactive
[5]
  Potency: 4.69 µM (active)

## NC(=O)[C@@H](CCC(F)(F)F)N(Cc1ccc(-c2ncon2)cc1F)S(=O)(=O)c1ccc(Cl)cc1
[1]
  max response: -21.3%
[7]
  max response: -0.733%
[8]
  max response: -20.8%
[9]
  max response: -26.9%
[3]
  Potency: inactive
[5]
  Potency: inactive
[6]
  Potency: inactive

## COc1ccc(Cc2ccc(NC(N)=O)cc2)cc1-c1cccc(Cl)c1
[1]
  max response: 2.51%
[2]
  max response: -15.8%
[8]
  max response: -9.2%
[9]
  max response: -1.6%
[3]
  Potency: inactive
[4]
  Potency: inactive
[5]
  Potency: inactive
[6]
  Potency: inactive

## N#CC1(c2ccc(NC(=O)c3cccnc3NCc3ccncc3)cc2)CCCC1
[1]
  max response: -26.7%
[7]
  outcome: inactive
[8]
  max response: -11.6%
[9]
  max response: -15.9%
[10]
  outcome: inactive
[3]
  Potency: inactive
[5]
  Potency: inactive
[6]
  Potency: inactive

## CS(=O)(=O)N(Cc1ccco1)CC(O)Cn1c2ccccc2c2ccccc21 (centres undefined)
[1]
  max response: -10% and -6.7%
[7]
  max response: -8.74%
  outcome: inactive
[8]
  max response: -4.93% and 3.15%
[9]
  max response: -17.4% and 0.438%
[10]
  outcome: inactive
[3]
  Potency: inactive
[4]
  Potency: inactive
[5]
  Potency: inactive
[6]
  Potency: inactive

## CC(C)(C)Cn1c(N)nc2ccc(-c3[nH]c(C(C)(C)C)nc3-c3ccc(F)cc3)nc21
[1]
  max response: -25.6% and -19.9%
[2]
  Potency: 11.6 µM (active)
[7]
  Potency: 5.9 µM (active) and 4.61 µM (active)
[4]
  Potency: inactive
[5]
  Potency: inactive
[6]
  Potency: inactive

## CN(C)Cc1cccc(N=C(c2ccccc2)c2c(O)[nH]c3cc(C(=O)N(C)C)ccc23)c1
[1]
  Potency: 20.9 µM (active)
[7]
  max response: -49.2%
[8]
  max response: -15%
[9]
  Potency: 13.2 µM (active)
[3]
  Potency: inactive
[5]
  Potency: inactive

## CC(C)(C)C(=O)Oc1ccc2c(c1)nc(NC(=O)c1cccc([N+](=O)[O-])c1)n2CCCO
[1]
  outcome: inactive
[7]
  max response: -9.39%
[8]
  max response: 7.62%
[9]
  outcome: inactive
[3]
  Potency: inactive
[5]
  Potency: inactive
[6]
  Potency: inactive

## CCS(=O)(=O)N1CC(CC#N)(n2cc(-c3ncnc4[nH]ccc34)cn2)C1
[1]
  max response: -3.54%
[7]
  Potency: 5.17 µM (active)
  max response: -22.3%
[3]
  Potency: inactive
[4]
  Potency: inactive
[5]
  Potency: inactive
[6]
  Potency: inactive

## O=C1c2c(O)cc(O)cc2O[C@H](c2cc(O)c(O)c(O)c2)[C@H]1O
[1]
  max response: 1.37%
[7]
  max response: -8.4%
[8]
  max response: 4.36%
[9]
  max response: 4.33%
[3]
  Potency: inactive
[4]
  Potency: inactive

— PubChem BioAssay (NCATS)
